# ER stress surv: ER stress cell death inhibition | CSM14.1 thapsigargin ER stress survival, ATP luminescence | relative survival (cellular ATP), % at 15 µg/mL (by protocol) | 48,000 compounds, 0.33% hits | AID 1010;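 active means survival measured by cellular ATP above 50% at 15 µg/ml in the first screen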;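 further: cell death triggered by about 15 µM thapsigargin; ATP read 24 h after thapsigargin was added; plate controls were thapsigargin with DMSO for no effect and DMSO without thapsigargin for full effect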
# The depositor's hits bear a star. This is one part of a sample in which hits are shown more often than they occur.
SMILES,ER stress surv
COC(=O)c1[nH]cnc1C(=O)Nc1ccc(Br)cc1C(=O)c1ccccc1,1.0
O=C(COc1ccc(Cl)cc1)N1CCN(Cc2cccc(F)c2)CC1,-2.3
COC(C(=O)Nc1ccc(Br)cc1C(=O)c1ccccc1)c1ccccc1 (stereo unspecified),72.1*
COc1ccc(Br)cc1CN1CCN(C(=O)COc2ccc(Cl)cc2)CC1,23.5
COC(C(=O)Nc1ccc(Br)cc1C(=O)c1ccccc1Cl)c1ccccc1 (stereo unspecified),11.0

# Source: PubChem BioAssay (Sanford-Burnham Center for Chemical Genomics)
